Results filed as inconclusive are left out. Unmarked numbers belong to inactive results. Activity calls are given as the source filed them. Calls come from the whole dose curve; as a rule, active = well fitted curve in either direction with a large enough effect (not every such curve was filed as active); inconclusive = small, poorly fitted or top-dose-only effect, or another doubt; inactive = flat fitted curve, though single readings scatter.
Biological target: Mitogen-activated protein kinase 10 (Mus musculus) (UniProt Q61831)
Assay: JNK3 AlphaScreen Assay (AID 530);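 note: kinase came from lysate of stimulated human HepG2 cells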
Settings: JNK3 lysate, c-Jun phosphorylation; series mostly up to 57.1 µM; activity change, negative = inhibition: at the top concentration
From the text: NIH Chemical Genomics Center [NCGC]
NIH Molecular Libraries Screening Centers Network [MLSCN]
The c-jun N-terminal kinase (JNK) family are serine/threonine protein kinases that phosphorylate c-jun, a component of the transcription factor […] (AP-1). JNK kinases are members of the mitogen-activated protein kinase family including the extracellular regulated kinases and p38 kinases. Three JNK genes (JNK 1, 2, and 3) have been identified in humans so far. JNK1 and JNK2 have a broad distribution and JNK3 is primarily found in neuronal tissues and cardiac myocytes.
JNK3 has been under consideration as a target for the treatment of neurodegenerative disorders. […] JNK pathway is also involved in pathological process in a mouse model of Parkinson's disease (Xia et al., 2001).
Given these potential tissue distributions and links to neuroprotection, JNK3 inhibitors should provide useful investigational tools to study the role of this kinase in several diseases including, arthritis, stroke, myocardial infarction, ischemic injury and Parkinson's disease.
A homogeneous AlphaScreen is developed to measure the activity of JNK3. AlphaScreen is a two bead-based proximity-dependent chemical energy transfer luminescent assay platform. The phosphorylation of a biotinylated c-jun substrate by JNK3 can be detected with an antibody raised against phosphorylated c-jun. This process brings streptavidin donor beads and Protein-A acceptor beads to within a proximity range of <200 nm, and subsequently lead a chemical luminescent reaction upon exciting donor beads with 680 nm laser excitation light. Inhibition of JNK3 activity by small molecules and subsequent decrease in the antibody binding to biotinylated c-jun could attenuate or abolish this chemical luminescent reaction.
Yang DD, Kuan CY, Whitmarsh AJ, Rincon M, Zheng TS, Davis RJ, Rakic P and Flavell RA (1997) Absence of excitotoxicity-induced apoptosis in the hippocampus of mice lacking the Jnk3 gene. Nature 389:865-870. [PMID: 9349820]
Herdegen T, Claret FX, Kallunki T, Martin-Villalba A, Winter C, Hunter T, and Karin M (1998) Lasting N-terminal phosphorylation of c-Jun and activation of c-Jun N-terminal kinases after neuronal injury. J.Neurosci. 18:5124-5135. [PMID: 9651196]
Xia XG, Harding T, Weller M, Bieneman A, Uney JB and Schulz JB (2001) Gene transfer of the JNK interacting protein-1 protects dopaminergic neurons in the MPTP model of Parkinson's disease. Proc.Natl.Acad.Sci.U.S.A. 98:10433-10438.
NCGC Assay Protocol Summary:
GST-cJun (1-79) (Stratagene, La Jolla CA, #205145) was biotnylated by PerkinElmer (PerkinElmer-BioSignalInc. Montreal, Canada) and was detectable by the streptavidin Donor beads. Anti-(phospho)cJun (Ser73) antibody was from UpState (Charlottesvilles, VA, #06-659). JNK3-containing lysates were generated from HepG2 cells and pre-activated by interleukin1-beta and tumor necrosis factor alpha. All reagents were stored at -20 C before using. Phosphorylated biotinylated-GST-cJun was recognized by Anti-(phospho)cJun (Ser73) antibody and this process brings acceptor and donor beads together. Therefore JNK3 phosphorylation of cJun can be measured by Alpha reading by EnVision (PerkinElmer, Boston, MA).
The composition of kinase buffer was (in mM) 20 tris- HCl (pH 7.6) 10 MgCl2, 1 DTT, and 0.1 Na3VO4 and 0.01% Tween-20. Beads were diluted in detection buffer containing (in mM) 20 tris-HCl (pH 7.7), 20 NaCl and 80 EDTA and 0.3% BSA. The assay was performed at room temperature. All compounds were screened as titrations from 0.6 nM to 46 uM final concentration. The assay was performed in 1536-well format (white solid bottom and untreated) as follows:
Sequence,Parameter,Value,Description
1,Reagent,3 uL,Biotin-GST-cJun, Anti-(phospho)cJun and pre-activated JNK3-containing lysates
2,Compound,23 nL,Final concentration was 0.6nM to 46uM
3,Time,15 minutes,Room Temperature
4,Reagent,1 uL,ATP final concentration 10uM
6,Reagent,0.5 uL,2ng/well bead mixture
[…]
% is set by controls: 0 for no effect and ±100 for the full control effect; potency is the fitted concentration of half-maximal effect.

| SMILES | Potency | activity change, negative = inhibition |
| --- | --- | --- |
| O=c1c(O)c(-c2ccc(O)c(O)c2)oc2cc(O)ccc12 | 12.6 µM (active) |  |
| CC(C)[C@H](CO)Nc1nc(Nc2cccc(Cl)c2)c2ncn(C(C)C)c2n1 | inactive |  |
| CN(N=O)C(=O)N[C@H]1C(O)OC(CO)[C@@H](O)[C@H]1O (some centres not stated) |  | 14.9% |
| CCOC(=O)C1=C(C)NC(=S)NC1c1cccc(O)c1 (configuration not stated) |  | -25.9% |
| COc1ccc2c(c1OC)C(=O)OC2[C@H]1c2c(cc3c(c2OC)OCO3)CCN1C (some centres not stated) | inactive |  |
| CCN1CCN(C(=O)N[C@H](C(=O)N[C@@H]2C(=O)N3C(C(=O)O)=C(CSc4nnnn4C)CS[C@@H]23)c2ccc(O)cc2)C(=O)C1=O |  | 20.5% [at 25.6 µM] |
| Cc1cc(O)c2c(c1)C(=O)c1cccc(O)c1C2=O |  | -26.5% |
| c1coc(CNc2ncnc3nc[nH]c23)c1 | inactive |  |
| O=C(O)C=Cc1ccc(Cn2ccnc2)cc1 |  | 13.3% |
| Nc1nc2c(c(=O)[nH]1)N(C=O)[C@H](CNc1ccc(C(=O)N[C@@H](CCC(=O)O)C(=O)O)cc1)CN2 |  | -6.34% [at 25.6 µM] |
| COc1ccc([C@@H]2CNC(=O)C2)cc1OC1CCCC1 | inactive |  |
| CN(C)CC[C@H](c1ccc(Cl)cc1)c1ccccn1 | inactive |  |
